Data on 23 compounds can be found in ChEMBL document CHEMBL1157539, “Thousands of chemical starting points for antimalarial lead identification” (Nature, 2010).

For orientation: Inhibition means how much of the control response was suppressed. Low values mean little suppression, high ones strong suppression.

Molecules are shown by their SMILES. Where “and” joins values, the source holds several entries; their conditions need not be identical. Equal entries are not always repeated.

Holding throughout (type): functional
Assay [1] deals with Plasmodium falciparum. Description: GSK_TCMDC: Inhibition of Plasmodium falciparum 3D7 in whole red blood cells, using parasite LDH activity as an index of growth. Test compounds present at 2uM.
Assay [2] concerns Plasmodium falciparum. Put plainly: GSK_TCMDC: Inhibition of Plasmodium falciparum Dd2 in whole red blood cells, using parasite LDH activity as an index of growth. Test compounds present at 2uM.
Assay [3] has as its system HepG2. Put plainly: GSK_TCMDC: Percent inhibition of human HepG2 cell line. Test compounds present at 10uM.

`COc1c(F)cc(CC(C)NCC(O)c2cccc(Cl)c2)cc1F.Cl` (centres undefined): the Inhibition in assay [1] worked out at 93%; in assay [2] it was 86%; in assay [3], 0%.
For `O=C(/C=C/c1ccc(Cl)c(Cl)c1)NCc1ccc(CN2CCC(c3c[nH]c4ccccc34)CC2)cc1`, the Inhibition in assay [1] is recorded as 100%; in assay [2], 86%; in assay [3] it was 59%.
For the compound `CC[C@H]1CN2CCc3cc(OC)c(OC)cc3[C@@H]2C[C@@H]1C[C@H]1NCCc2c1cc(OC)c(O)c2Cl`, the Inhibition in assay [1] amounted to 100%; in assay [2] it was 100%; in assay [3], 51%.
For the compound `OC(CNC12CC3CC(CC(C3)C1)C2)c1cccc(C(F)(F)F)c1` (centres undefined), the Inhibition in assay [1] was 97%; in assay [2] it was 98%; in assay [3], 16%.
For the compound `CN1CC=C(c2c[nH]c3ccc(Oc4ccccc4)cc23)CC1.O=C(O)C(=O)O`, the Inhibition in assay [1] was found to be 98%; in assay [2], 98%; in assay [3], 40%.
On to `Cc1ccccc1CNCC(O)c1cccc(C(F)(F)F)c1` (centres undefined), for which the figures for the Inhibition in assay [1], in assay [2] and in assay [3] were 99%, 77% and 5%, respectively.
For `Cc1cc(C2CCCCN2C)ccc1-c1ccc(C(=O)N2CCc3cc4c(cc32)C2(CCN(C)CC2)CO4)cc1.Cl` (centres undefined), the results for the Inhibition in assay [1], in assay [2] and in assay [3] were 95%, 94% and 37%, respectively.
Take `Cc1ccc(C)c(C=CC(=O)NC2CCC(CN3CCC(c4c[nH]c5ccccc45)CC3)CC2)c1` (centres undefined): the Inhibition in assay [1] was 100%; in assay [2], 55% and 80%; in assay [3] it was 46% and 38%.
Consider `Br.COc1ccc(C[C@@H](C)NC[C@H](O)c2cccc(Cl)c2)cc1F`, for which the values for the Inhibition in assay [1], in assay [2] and in assay [3] were 88%, 76% and 2%, respectively.
Take `O=C1Nc2cccc3c2C1(CCCCCN1CC=C(c2c[nH]c4ccccc24)CC1)CCC3` (centres undefined): the Inhibition was 94% in assay [1], 89% in assay [2] and 2% in assay [3].
On to `Cl.Fc1ccc2[nH]cc(CCN3CCC(CNCc4ccccc4)CC3)c2c1`, for which the Inhibition was found to be 100% in assay [1], 94% in assay [2] and 67% in assay [3].
For the compound `COc1ccc(C(=O)C2CC2CN2CC=C(c3c[nH]c4cccc(Br)c34)CC2)cc1.O=C(O)C(F)(F)F` (centres undefined), the values for the Inhibition in assay [1], in assay [2] and in assay [3] were 88%, 67% and 32%, respectively.
On the same counts, the results for `O=C(/C=C/c1ccc(Cl)c(Cl)c1)N1CCC(CN2CCC(c3c(-c4ccc(F)cc4)[nH]c4ccccc34)CC2)CC1` are 100%, 98% and 19%.
The corresponding values for `CC(Cc1ccc(C(C)(C)C)cc1)NCC(O)c1ccccc1.Cl` (centres undefined) are 94%, 89% and 5%.
`CC(C)CNCc1cccc(-c2ccc(CN(C(=O)c3cccs3)C3CCN(Cc4ccccc4)CC3)cc2)c1.O=C(O)C(F)(F)F`: the Inhibition in assay [1] was 85%; in assay [2], 40%; in assay [3] it was 22%.
For the compound `CCOc1ccc2nccc([C@@H](O)[C@@H]3C[C@@H]4CCN3C[C@@H]4CC)c2c1` [ETHYLHYDROCUPREINE], the Inhibition in assay [1] amounted to 99%; in assay [2] it was 51%; in assay [3], 1%.
Regarding `Cc1cc(NC(=O)[C@H](CC(C)C)Nc2ccc(C#N)c3ccccc23)ccc1F.O=C(O)C(F)(F)F`, the Inhibition in assay [1] is recorded as 95%; in assay [2], 88%; in assay [3] it was 35%.
Turning to `COc1ccc(C=CC(=O)NC2CCC(CN3CCC(c4c[nH]c5ccccc45)CC3)CC2)cc1` (centres undefined), the Inhibition is 100% in assay [1]; 61% and 60% in assay [2]; 13% and 30% in assay [3].
As for `CC[C@H]1CN2CC[C@@H]1C[C@H]2[C@H](O)c1cc(-c2ccc(F)cc2)nc2ccc(O)cc12.Cl`, the Inhibition in assay [1] was determined as 99%; in assay [2], 99%; in assay [3] it was 25%.
In the case of `CC(=O)Nc1ccc(OCCN(CC(F)(F)F)c2ccc(C#N)cc2C(F)(F)F)cc1`, the Inhibition in assay [1] stood at 81%; in assay [2], 83%; in assay [3], 0%.
As to `CN(C)CCCn1cc(C(=O)OC2CC3CCC(C2)N3C)c2cc(-c3ccccc3)ccc21.Cl` (centres undefined), the Inhibition turned out to be 97% in assay [1], 96% in assay [2] and 97% in assay [3].
As for `CCOC(C(=O)OCCN(C(C)C)C(C)C)(c1ccccc1)c1ccccc1`, the Inhibition in assay [1] turned out to be 97%; in assay [2], 4%; in assay [3] it was 4%.
Consider `CS(=O)(=O)Nc1ccc2[nH]cc(C3CCN(CC4CCC(NC(=O)/C=C/c5ccccc5Cl)CC4)CC3)c2c1` (centres undefined), for which the Inhibition in assay [1] was 96%; in assay [2], 7%; in assay [3] it was 12%.
